Source: PubChem (several laboratories)
This is a sample that favours compounds with a hit; in the whole collection about 3% have one here.
TWEAK Fn14 block: blocks TWEAK-Fn14 interaction in a reporter cell assay; TWEAK-stimulated Fn14 reporter cells, luciferase luminescence, 8 h; inhibition, % at 10 µM; 2% of 360,000 active; AID 1159606; in the data active means inhibition above about 50%
LMP1 NFkB inh: Epstein-Barr LMP1 NF-kappaB reporter inhibition | LMP1-induced NF-kappaB luciferase reporter cells, luminescence | inhibition, % at 12.5 µM | 0.69% of 350,000 active | AID 504558; in the data active means inhibition above about 41%; inconclusive means no clear call, values can overlap the other calls;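 further: 0% = neutral control wells and 100% = reference inhibitor control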
TROY NFkB inh: inhibitors of TROY-dependent NF-kB signaling. Q293 LMP1-TROYcd NF-kB luciferase reporter, 4 h. inhibition, % at 10 µM. 0.98% of 360,000 active;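 active means compounds whose plate-normalised and pattern-corrected inhibition of the luciferase reporter signal at the single screening dose is 50% or more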
LGR2 inh: Drosophila LGR2 receptor signaling inhibition; 0.35% of 380,000 active; inhibition, % at 9.99 µM; HEK293 LGR2, CRE-luciferase, bursicon-stimulated, 4 h;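 active means drop in luminescence signal, shown as inhibition above about 50% in the replicate tests, limit read from the data, passing the limit was not always enough; inconclusive means probably only some replicates passing the limit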;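 further: agonist challenge used bursicon conditioned medium at about half maximal strength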
MITF TRPM1 inh: reduces MITF-dependent TRPM1 promoter luciferase signal; inhibition, % at 12.5 µM; AID 488899; 0.83% of 330,000 active; SK-MEL-5 TRPM1 promoter luciferase, 24 h;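 active means mean inhibition across replicates of 60% or more, whatever share of single replicates reaches that level; inconclusive means some that reach 60%, reason not given; inactive means mean inhibition across replicates below 60%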
MITF TRPM1 HTS: increases MITF-driven TRPM1 promoter luciferase signal | SK-MEL-5 TRPM1-promoter luciferase, 24 h; % of positive control, neutral wells = 0 | activation, % at 12.5 µM | 0.75% of 300,000 active;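 active means mean activation of at least 80% with every replicate also reaching 80%; inconclusive means mean reaches 80% but some replicate falls short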;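 further: 0% = neutral control wells and 100% = parthenolide positive control wells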
* marks the source's active call; other numbers are inactive results; u = inconclusive; x = no result given; ! = not confirmed by another sample.

SMILES | TWEAK Fn14 block | LMP1 NFkB inh | TROY NFkB inh | LGR2 inh | MITF TRPM1 inh | MITF TRPM1 HTS
COc1ccccc1OCCN1CSC(=S)N(C)C1 | -45 | 14 | 6 | -2 | 69* | -71
C[C@@H]1CN([C@H](C)CO)C(=O)c2cc(NC(=O)NC3CCCCC3)ccc2O[C@@H](C)CCCCO[C@H]1CN(C)Cc1ccncc1 | x | x | x | -7 | x | x
C[C@H]1CN([C@@H](C)CO)C(=O)Cc2cc(NC(=O)NC3CCCCC3)ccc2O[C@H]1CN(C)S(C)(=O)=O | x | x | x | 6 | x | x
O=C(c1ccccn1)N1N=C2/C(=C/c3ccccc3)CCCC2C1c1ccccc1 (centres undefined) | 9 | -9 | -10 | 4 | 0 | -2
COc1ccccc1-c1ccccc1C1=CC(=O)CC(C)(C)C1=O | 9 | 61* | 0 | 44 | x | x
COc1ccccc1C#Cc1cnc2c(c1)C(=O)N([C@H](C)CO)C[C@H](C)[C@H](CN(C)C)O2 | x | x | x | -21 | x | x
CCOc1ccc(N2C(=O)CC(NCCc3ccc(S(N)(=O)=O)cc3)C2=O)cc1 (centres undefined) | 108* | 2 | x | x | -3 | 4
Cc1ccc2c(c1)C(=O)CC(c1ccc3c(c1)OCCO3)O2 (centres undefined) | -12 | 0 | -42 | -45 | -57 | 58
Cc1ccc2c(c1)sc(=NC(=O)C1CC1)n2C | 6 | -24 | -47 | -57 | -9 | 12
CCC(=O)N1CC(=O)N2[C@H](CO)[C@@H](c3ccc(C#Cc4cccc(OC)c4)cc3)[C@@H]2C1 | x | x | x | -11 | x | x
c1csc(-c2nc3c4ccccc4c4ccccc4c3[nH]2)c1 | 69* | -11 | -17 | x | 0 | x
CC(C)(c1ccccc1)c1ccc(OCC(O)CNC2CCN(Cc3ccccc3)CC2)cc1 (centres undefined) | -69 | -13 | 21 | 104* | 79* | -79
O=C(CCS(=O)(=O)c1ccccc1)Nc1cccc(-c2nc3ccccc3s2)c1 | 87* | -88 | 57* | -18 | 28 | -28
Cc1c(C(=O)NC(=S)NCC(C)C)oc2ccccc12 | -26 | -47 | -43 | -74 | -92 | 90*
Cc1cc(C(=O)CSc2nnc(-c3ccc4c(c3)OCO4)o2)c(C)n1-c1ccc(F)cc1 | 65* | 5 | 13 | -3 | 6 | -3
CCOc1ccc2oc(C(=O)Nc3ccc(N4CCOCC4)cc3)c(C)c2c1 | 6 | -3 | -45 | x | -4 | 6
CC(=O)NC12CC3CC(C1)CC(C(=O)OCC(=O)c1ccc4c(c1)OCCO4)(C3)C2 | 58* | -26 | 54* | x | -14 | x
CC(=O)c1cccc(NC(=S)NC(=O)c2ccc(Cl)cc2)c1 | -25 | -15 | -73 | -34 | -81 | 97*
Cc1ccc(NC(=O)c2ccc3c(c2)OCCO3)cc1S(=O)(=O)Nc1cccc(Cl)c1 | 62* | 7 | 59* | -32 | 2 | -3
COc1ccc(-c2cc(=O)c3c(O)cc(O)cc3o2)cc1 | 35 | -1 | 39 | 19 | -106 | 112*
COc1ccc(Cl)cc1N1C(=O)/C(=C/c2sccc2C)N=C1SCC(=O)NC1CC1 | -10 | x | -8 | -2 | x | x
Cc1ccc2oc(-c3cccc(N)c3)nc2c1 | 51* | -16 | 3 | -2 | 1 | 4
CN(C)c1ccc(C=c2c3ccccc3n3c2c2c([n+]3C)CCCC2)cc1 | 63* | 42* | 48 | 32* | 98* | -97
CC1(C)CC(=O)C(N=Nc2ccc(F)cc2)=C(O)C1 | -35 | -21 | -45 | 10 | -8 | 9
Cc1ccc(Sc2ncnc(N)c2[N+](=O)[O-])cc1 | 43 | 9 | 14 | 9 | 0 | 0
O=S(=O)(c1ccccc1)N1CCN(c2ncnc3sc(-c4ccccc4)cc23)CC1 | 81* | 23 | 37 | x | 4 | 0
CO[C@@H]1CN(C)C(=O)c2ccc(NS(=O)(=O)c3ccccc3F)cc2OC[C@@H](C)N(S(C)(=O)=O)C[C@H]1C | x | x | x | 23 | x | x
CCCNC(=O)Nc1ccc2c(c1)OC[C@H](C)N(C(C)=O)C[C@@H](C)[C@@H](OC)CN(C)C2=O | x | x | x | 4 | x | x
Fc1ccc(Nc2nc(NCc3ccco3)c3ccccc3n2)cc1 | 62* | 12 | 46 | 32 | 16 | -19
